Our source for the Potency and outcome values is PubChem BioAssay (Tox21).

Assay [1] can be described thus: qHTS RealTime-Glo MT Cell Viability Assay in HepG2 cells - 40 hour (AID 1224870). Note: nearly all actives have a fitted effect of over 50% in size. The essentials: (§1)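 HepG2 cells (600/well) mixed with RealTime-Glo MT reagent, settled 5 h at 37 C/5% CO2 before compound addition. Nonlytic NanoLuc luminescence from viable-cell prosubstrate reduction read repeatedly during 40 h treatment at 37 C.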
For orientation: qHTS replaces the single test concentration by a dilution series.

Assay [2] in a line: A CellTox Green Cytotoxicity Assay to monitor cytotoxicity in HEK293 cells - 40 hour (AID 1224871). Note: nearly all actives have a fitted effect of over 45% in size. The essentials: (§2)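 Real-time, in one plate: 600 HEK293 cells/well with dead-cell DNA dye, pinned compound after 5 h, 37 C incubation over 40 h; viable cells give no appreciable fluorescence.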
Assay [3] can be described thus: qHTS RealTime-Glo MT Cell Viability Assay in HEK293 cells - 16 hour (AID 1224872). Note: nearly all actives have a fitted effect of over 50% in size. Note: potency is the fitted concentration of half-maximal effect. The essentials:
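Quantitative high-throughput screen of the Tox21 10K library in HEK293: cells and RealTime-Glo reagents plated together, compound added at 5 h, luminescence monitored through 40 h at 37 C.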

Assay [4] is described as follows: qHTS RealTime-Glo MT Cell Viability Assay in HepG2 cells - 8 hour (AID 1224873). Note: nearly all actives have a fitted effect of over 55% in size. An outline of the steps:
as §1

Assay [5] in a line: A CellTox Green Cytotoxicity Assay to monitor cytotoxicity in HEK293 cells - 24 hour (AID 1224875). Note: series mostly up to about 77 µM; nearly all actives have a fitted effect of over 45% in size. An outline of the steps:
as §2

The nature of assay [6]: A CellTox Green Cytotoxicity Assay to monitor cytotoxicity in HepG2 cells - 16 hour (AID 1224876). Note: nearly all actives have a fitted effect of over 45% in size. An outline of the steps: (§3)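 Cytotoxicity was tracked as dead-cell DNA fluorescence in HepG2 cells treated with test compounds at 37 C; each time-point value comes from one kinetic series spanning 0, 8, 16, 24, 32 and 40 h.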
Assay [7] is described as follows: qHTS RealTime-Glo MT Cell Viability Assay in HepG2 cells - 32 hour (AID 1224877). Note: nearly all actives have a fitted effect of over 55% in size. The essentials: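 Compound treatment began 5 h after plating HepG2 cells (600/well) with NanoLuc luciferase and prosubstrate. Plates stayed at 37 C for 40 h; luminescence was captured at six time points, 0 h through 40 h.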
Assay [8] can be described thus: A CellTox Green Cytotoxicity Assay to monitor cytotoxicity in HepG2 cells - 24 hour (AID 1224878). Note: nearly all actives have a fitted effect of over 45% in size. An outline of the steps: as §3
Assay [9] is described as follows: A CellTox Green Cytotoxicity Assay to monitor cytotoxicity in HepG2 cells - 40 hour (AID 1224879). Note: nearly all actives have a fitted effect of over 40% in size. The essentials: as §3

Inconclusive results are not listed. A number with no mark means an inactive call. Activity calls are given as the source filed them. Calls come from the whole dose curve; as a rule, active = well fitted curve in the direction sought with a large enough effect in the repeat runs; inconclusive = weak or mixed curves; inactive = no such curve, though single readings can be large; an effect the other way counts as inactive or inconclusive.

Regarding `Cc1c(-c2cccnc2)c2ccccc2n1CCCCC(=O)O`, the Potency entry in [1], in assay [2], in assay [3], in assay [5], in [6] and in assay [7] was “inactive” throughout. The Potency entry in assay [8] and in assay [9] was “inactive” throughout. Besides, in assay [4], the molecule was classed as inactive.

Take `C[C@@H](O)[C@H]1C(=O)N2C(C(=O)O)=C(S[C@@H]3CN[C@H](CNS(N)(=O)=O)C3)[C@H](C)[C@H]12`: the Potency result in assay [1], in assay [2], in assay [3], in assay [5], in assay [6] and in assay [7] was “inactive” each time. In addition, the Potency result in assay [8] and in [9] was “inactive” each time. In [4], the outcome was inactive.

Turning to `O=C(O)CNc1ccccc1`, the Potency result in assay [1], in assay [2], in [3], in [6], in assay [7] and in assay [8] was “inactive” each time. For the same molecule, the Potency entry in assay [9] was “inactive”. Moreover, in assay [4], the molecule was called inactive.

For the molecule `O=C(O)CCc1nc2ccccc2[nH]1`, the Potency result in [1], in assay [2], in [3], in [5], in [6] and in assay [7] was “inactive” each time. Moreover, the Potency entry in assay [8] and in assay [9] was “inactive” throughout. In addition, in assay [4], the outcome was inactive.

On to `C1CCN(CN2CCCCC2)CC1`, for which the Potency entry in assay [1], in assay [2], in assay [3], in [6], in assay [7] and in [8] was “inactive” throughout. The Potency result in assay [9] was “inactive”. Besides, the call in assay [4] was inactive.

For the molecule `Cc1ccc(Cl)c(OCC(O)CNC(C)(C)C)c1` (stereo not given), the Potency entry in assay [1], in assay [2], in assay [3], in assay [5], in assay [6] and in [7] was “inactive” in each case. Moreover, the Potency entry in assay [8] and in assay [9] was “inactive” throughout. For the same molecule, in assay [4], the result was inactive.

As to `CCCc1nc(C)c2c(=O)[nH]c(-c3cc(S(=O)(=O)N4CCN(CC)CC4)ccc3OCC)nn12`, the Potency entry in assay [1], in [2], in assay [3], in [5], in assay [6] and in assay [8] was “inactive” each time. In addition, the Potency result in assay [9] is “inactive”. Moreover, the outcome in [4] was inactive.

As for `CC(=O)OCC(=O)[C@@]1(O)CC[C@H]2[C@@H]3CCC4=CC(=O)C=C[C@]4(C)[C@@]3(F)[C@@H](O)C[C@@]21C`, the Potency result in [1], in assay [2], in assay [3], in assay [5], in assay [6] and in assay [7] was “inactive” each time. Also, the Potency result in [8] and in assay [9] was “inactive” in each case. The call in assay [4] was inactive.

`NC(=O)c1cc[n+](CC2=C(C(=O)[O-])N3C(=O)[C@@H](NC(=O)Cc4cccs4)[C@H]3SC2)cc1`: the Potency result in [1], in assay [2], in assay [3], in assay [5], in assay [6] and in assay [7] was “inactive” in each case. Further, the Potency result in [8] and in [9] was “inactive” each time. Also, the outcome in assay [4] was inactive.

As for `COc1cc(CNC(=O)CCCC/C=C/C(C)C)ccc1O`, the Potency result in [1], in [2], in assay [5], in assay [6], in assay [7] and in assay [8] was “inactive” throughout. Also, the Potency entry in assay [9] was “inactive”. Besides, the Potency in assay [3] was 4.25 µM (active). Moreover, the result in assay [4] was inactive.

Consider `CCC(CC)C(=O)O`, for which the Potency entry in [1], in assay [2], in assay [3], in assay [5], in assay [6] and in [7] was “inactive” each time. The Potency entry in [8] and in [9] was “inactive” in each case. In addition, the outcome in assay [4] was inactive.

In the case of `Cc1c(Cl)cccc1Nc1ccccc1C(=O)O`, the Potency entry in assay [1], in assay [2], in assay [3], in assay [5], in assay [6] and in [7] was “inactive” in each case. Also, the Potency result in assay [8] and in [9] was “inactive” in each case. Also, in assay [4], the result was inactive.

Take `C/C(=C\C(C)CC(C)CC(C)C)C1CC(=O)OC1=O` (stereo not given): the Potency entry in assay [1], in assay [2], in assay [3], in [5], in assay [6] and in assay [7] was “inactive” in each case. Further, the Potency entry in assay [8] and in [9] was “inactive” throughout. In addition, the molecule was called inactive in assay [4].

For the molecule `CCCCCCCCNC`, the Potency result in assay [1], in [2], in [3], in [5], in assay [6] and in assay [7] was “inactive” throughout. Besides, the Potency result in assay [8] and in assay [9] was “inactive” throughout. Further, in assay [4], the result was inactive.

Take `CCCOC(C)=O`: the Potency entry in assay [1], in assay [2], in assay [3], in assay [5], in assay [6] and in assay [7] was “inactive” throughout. Also, the Potency result in assay [8] and in assay [9] was “inactive” in each case. Moreover, in [4], the result was inactive.

As to `Nc1ccccc1Nc1ccccc1`, the Potency entry in assay [1], in [2], in [3], in assay [5], in assay [6] and in assay [7] was “inactive” throughout. Further, the Potency result in [8] and in assay [9] was “inactive” each time. The molecule was classed as inactive in [4].

On to `C[C@H](N)C(=O)N[C@@H](C)C(=O)NC1[C@H]2CN(c3nc4c(cc3F)c(=O)c(C(=O)O)cn4-c3ccc(F)cc3F)C[C@@H]12` (stereo not given in full), for which the Potency entry in assay [1], in [2], in [3], in assay [5], in assay [6] and in assay [7] was “inactive” each time. For the same molecule, the Potency result in assay [8] and in assay [9] was “inactive” each time. Moreover, the outcome in [4] was inactive.
